Only some compounds are listed: those with a hit (about 4.7% of all), similar ones and a draw of the others.
DUSP3 inh – inhibitors of human VHR1 phosphatase (DUSP3); P51452; recombinant VHR phosphatase, pNPP absorbance; inhibition, % at 13.3 µM; 290,000 compounds, 0.52% hits; in the data active means inhibition above about 50%
Target sequence (P51452 whole entry, looked up): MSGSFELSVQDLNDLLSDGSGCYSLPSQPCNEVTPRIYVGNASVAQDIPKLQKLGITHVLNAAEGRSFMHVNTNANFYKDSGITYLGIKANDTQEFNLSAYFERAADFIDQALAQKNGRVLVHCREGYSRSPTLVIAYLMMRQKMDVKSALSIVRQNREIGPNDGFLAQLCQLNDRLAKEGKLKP
FBA Mtb inh – Mtb fructose-bisphosphate aldolase inhibition; AID 588726; inhibition, % at 1 µM; P9WQA3; 360,000 compounds, 2.3% hits; purified M. tuberculosis FBA, fluorescence read-out; in the data active means inhibition above about 27%;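 further: 0% = vehicle and 100% = reference inhibitor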
GDH-TPI inh – inhibits GDH-TPI coupling enzymes, artifact for Mtb FBA screen. GDH-TPI coupled enzyme counterscreen, NADH absorbance. inhibition, % at 4.8 µM. 360,000 compounds, 1.2% hits. AID 588335;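 further: 0% = DMSO wells and 100% = wells lacking the enzyme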
CCHF vOTU inh-1 – blocks the CCHF virus ovarian tumor domain protease; CCHFV vOTU protease, Pep-AMC fluorescence; inhibition, % at 11.5 µM; 370,000 compounds, 0.55% hits; AID 651958; further: 0% = vehicle wells with enzyme and 100% = no enzyme wells
RecA intein inh – blocks M. tuberculosis RecA intein splicing; P9WHJ3; cell-free RecA intein splicing, fluorescence; inhibition, % (no concentration beside the values); 290,000 compounds, 0.75% hits; in the data active means inhibition above about 30%;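 further: 0% = vehicle wells and 100% = reference inhibitor control wells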
SARS 3CLpro inh – SARS-CoV 3CLpro protease inhibition | recombinant SARS-CoV 3CLpro, quenched FRET peptide cleavage | P0C6X7 | inhibition, % at 6 µM | 290,000 compounds, 0.14% hits; in the data active means inhibition above about 12%
CCHF vOTU inh-2 – confirmation of CCHF virus vOTU protease inhibitors; shares compounds with CCHF vOTU inh-1; 1,900 compounds, 17% hits; Recombinant CCHFV vOTU, Pep-AMC fluorescence; inhibition, % at 11.5 µM
* hit, by the source's call; · = no result given. Unless noted, no stated cut-off is given here; in the data, active means inhibition above about 30%; inactive means the rest.

SMILES | DUSP3 inh | FBA Mtb inh | GDH-TPI inh | CCHF vOTU inh-1 | RecA intein inh | SARS 3CLpro inh | CCHF vOTU inh-2
O=C(Nc1ccc(Br)cn1)c1ccc(COc2c(F)c(F)cc(F)c2F)o1 | · | -1 | -8 | -3 | · | · | ·
CCCCCCN1C[C@H](O)[C@@H](n2cc(-c3ccc(F)cc3)nn2)C[C@@H]1c1ccccc1 | · | -2 | 2 | 33* | · | · | -9
COCCn1c(-c2ccc(Cl)cc2)cnc1SCC(=O)NCCc1ccc(OC)c(OC)c1 | 7 | 0 | 4 | 30* | 2 | 2 | -16
Cc1cccc(CNc2ncnc3ccc(-c4ccc5c(c4)OCO5)cc23)c1 | · | 7 | 14 | 0 | · | · | ·
O=S1(=O)N=C(N(CCO)/N=C/c2ccncc2)c2ccccc21 | -26 | -1 | 20 | 30* | · | -4 | -8
COC(=O)c1ccc(COc2nc(C)cc(C)c2C#N)o1 | 16 | 2 | 8 | 32* | 2 | 3 | -2
CCC1Sc2ccc(S(=O)(=O)CCC(=O)Nc3ccc(NC(C)=O)cc3)cc2NC1=O (configuration not stated) | -7 | 1 | 8 | -7 | -1 | 4 | ·
O=C1c2ccc3c4c(ccc(c24)C(=O)N1Cc1cccnc1)C(=O)N(Cc1cccnc1)C3=O | 26 | · | · | · | · | 2 | ·
NC(=S)NNc1cccc2cccnc12 | 18 | -5 | 8 | 101* | 28 | 0 | 34*
C[C@@H]1CN(C(=O)OC(C)(C)C)CCN1c1ccc(N2CC[C@H](O)C2)c(C#N)c1 | · | · | · | 48* | · | · | -16
COc1ccc2ccccc2c1C1CC(=O)N2CN(Cc3ccco3)CSC2=C1C#N (configuration not stated) | 9 | -2 | 14 | 33* | 4 | -1 | 22
C=CCN1C(c2cccc(C(F)(F)F)c2)=CS/C1=C(/C#N)c1nnc(N2CCOCC2)n1-c1ccccc1 | 0 | 0 | 19 | 12 | 1 | -4 | ·
O=C(NCCC(=O)N(CCc1ccccc1)Cc1ccccc1)c1ccc([N+](=O)[O-])cc1 | · | -2 | -5 | 3 | 7 | · | ·
COc1ccccc1S(=O)(=O)N(C)C[C@H]1Oc2cc(Br)ccc2S(=O)(=O)N([C@H](C)CO)C[C@H]1C | · | · | · | 14 | · | · | ·
CC(C)CC(COCc1cccc(C(F)(F)F)c1)N1CCN(C(=O)c2cccc(C(F)(F)F)c2)CCC1=O (configuration not stated) | -4 | -2 | 3 | 30* | 2 | 6 | 26
Cn1c(-c2ccccc2)c(CCO)c2ccccc21 | -5 | 1 | 16 | -38 | 1 | -1 | ·
O=C(NCc1ccccc1)C(=O)c1cn(CC(=O)N2CCOCC2)c2ccccc12 | -20 | -1 | 17 | 35* | 0 | 2 | -9
COC(=O)[C@]12C[C@H](CC(=O)NCc3ccc(C)o3)C(=O)N(Cc3cccc4ccccc34)C1=C[C@H](COCc1ccccc1)O[C@@H]2C | · | · | · | 5 | · | · | ·
CC(C)c1[nH]nc2c1C(c1ccc3c(c1)OCO3)NC2=O (configuration not stated) | · | · | · | -5 | · | · | ·
O=C(Nc1ccc(F)c(Cl)c1)Nc1nnc([C@H]2C[C@H](O)[C@@H](CO)O2)s1 | · | -2 | -3 | -1 | · | · | ·
CNC(=S)N/N=C/c1ccc(OCC(=O)Nc2c(C)cc(C)cc2C)c(OC)c1 | 3 | 5 | 25 | 26 | 0 | -3 | ·
FC(F)(F)c1ccccc1CN1CCCc2nc(-c3ccc(Br)cc3)ccc21 | · | · | · | 5 | · | · | ·
C=C(C)c1nc(Oc2ccccc2)nc(Oc2ccccc2)n1 | · | -1 | -4 | -12 | · | · | ·
CCC[C@@H]1C=C(C(=O)OCC)[C@H](c2ccccc2)N1S(=O)(=O)c1ccc(C)cc1 | · | 4 | · | 2 | · | · | ·
CC1(C)OC(=O)C(=NNc2ccccc2[N+](=O)[O-])C(=O)O1 | 17 | -10 | 21 | 30* | -1 | 4 | -2
SMILES | DUSP3 inh | FBA Mtb inh | GDH-TPI inh | CCHF vOTU inh-1 | RecA intein inh | SARS 3CLpro inh | CCHF vOTU inh-2
CC(=O)Nc1ccc(C(=O)OCC(=O)Nc2c(C)n(C)n(-c3ccccc3)c2=O)cc1 | · | 1 | 7 | 9 | · | · | ·
Oc1c(CN2CCCCC2)ccc2cccnc12 | · | 0 | 2 | 31* | · | · | -19
CC(=O)Nc1cnc(-c2ccc3c(c2)OCO3)cn1 | · | 1 | 14 | 24 | · | · | ·
Fc1cccc(F)c1[B-](F)(F)F | · | -1 | 8 | 4 | · | · | ·
CCC[C@H]1CN(Cc2cccnc2)C(=O)[C@@H]1CC(=O)Nc1ccc(Br)cc1 | · | 1 | 2 | 2 | · | · | ·
O=C1NC[C@H](Cc2ccccc2)N(C[C@@H]2CCCN2C[C@H](Cc2ccccc2)N2C[C@H](Cc3ccccc3)N(CC3CCCCC3)C(=O)C2=O)C1=O | · | 1 | · | 30* | · | · | 3

From PubChem BioAssay
